The source made the active and inactive calls. How the source made its calls: active means hit-call score of the fitted dose curve at least 0.9, where 1 is the maximum; inactive means score below 0.9.
Test: ATG_AP_2_CIS: Attagene CIS-FACTORIAL HepG2 Assay for human Activator Protein 2 (AP-2) (AID 2282932)
Details: HepG2 AP-2 cis-reporter, Attagene transcription factor profiling; actives raise or lower the signal
Protocol: ATG_CIS is a cell-based, multiplexed-readout assay that uses HepG2, a human liver cell line, with measurements taken at 24 hours after chemical dosing in a 24-well plate.ATG_AP_2_CIS is one of 52 assay component(s) measured or calculated from the ATG_CIS assay. It is designed to make measurements of mRNA induction, a form of inducible reporter, as detected with fluorescence intensity signals by Reverse transcription polymerase chain reaction (RT-PCR) and Capillary electrophoresis technology.Data from the assay component ATG_AP_2_CIS was analyzed into 1 assay endpoint. This assay endpoint, ATG_AP_2_CIS, was analyzed with bidirectional fitting relative to DMSO as the negative control and baseline of activity. Using a type of inducible reporter, measures of mRNA for gain or loss-of-signal activity can be used to understand the reporter gene at the transcription factor-level as they relate to the gene TFAP2A and TFAP2B and TFAP2D. Furthermore, this assay endpoint can be referred to as a primary readout, because this assay has produced multiple assay endpoints where this one serves a reporter gene function. To generalize the intended target to other relatable targets, this assay endpoint is annotated to the dna binding intended target family, where the subfamily is basic helix-turn-helix leucine zipper.
Human liver HepG2 cells are transiently transfected with multiple reporter transcription units (MRTUs) in 6-well plates using FuGene 6 reagent (Roche; 3 ml FuGene/1 mg DNA). The MRTU constructs are regulated by a cis-regulating element (promoter). […] A major difference between the CIS and TRANS system is that in CIS activities of endogenous TFs are measured, whereas the TRANS assay evaluates changes in activities of exogenous, chimeric NR-Gal4 proteins. […] At the end of 24 hour incubation, total RNA was isolated using TriZol reagent (Invitrogen). The isolated RNA is then reverse-transcribed using oligo(dT) primer and Mo-MLV reverse transcriptase (Invitrogen) with DNAse I (Ambion) treatment for 30 min. The one-tenth of the produced cDNA was amplified by PCR using Taq DNA polymerase (Invitrogen) and two reporter sequence-specific primers. The PCR products were fluorescently labeled by primer extension with 6-arboxyfluorescein (6-FAM) 5'-labeled reporter sequence-specific primer (2 min at 95 C, 20 s at 68 C and 10 min at 72 C) and these products were digested with 5U of HpaI (New England Biolabs) for 2h at 37 C. The fragments were purified using Qiaquick PCR columns (Qiagen), analyzed on an ABI 3130xL genetic analyzer (Applied Biosystems) with peak positions identified by using a set of X-rhodamine (ROX)-labeled MapMarker1000 molecular weight standards (BioVentures). The raw capillary electrophoresis data was processed using Attagraph software (Attagene).

Q: With `CCN(CC)c1ccc(C(=O)c2ccccc2C(=O)O)c(O)c1` as the compound, how does the outcome read?
A: The outcome was “inactive”.

Q: Which outcome does the source give for `CNC(=S)NN` here?
A: Its outcome is “inactive”.

Q: For `O=C1CCCCCCCCCCCCCCCO1`, which outcome is on record?
A: The outcome was “inactive”.

Q: With `CCC(CC)C(=O)O` as the compound, how does the outcome read?
A: The outcome was “inactive”.

Q: With `C=CC=CC=CCCCCC` as the compound, how does the outcome read?
A: Its outcome is “inactive”.

Q: Which outcome does the source give for `O=C1c2ccccc2C(=O)C1c1nc2ccccc2c(Br)c1O` here?
A: The outcome was “inactive”.

Q: With `CC(C)(C)c1ccc(-c2ccc(C(C)(C)C)cc2)cc1` as the compound, how does the outcome read?
A: Its outcome is “inactive”.

Q: Which outcome does the source give for `CC1OC1C1CCC2(C)OC2C1` (stereo not given) here?
A: Its outcome is “inactive”.

Q: For `CC1=Nc2ccc3ccccc3c2C1(C)C`, which outcome is on record?
A: The outcome was “inactive”.

Q: Which outcome does the source give for `CC(C)c1ccc2c(c1)CC[C@H]1[C@](C)(CN)CCC[C@]21C` here?
A: Its outcome is “inactive”.

Q: With `c1ccc(-c2ccccn2)nc1` as the compound, how does the outcome read?
A: Its outcome is “inactive”.

Q: With `CC(C)=CC1CC(C)CCO1` (stereo not given) as the compound, how does the outcome read?
A: Its outcome is “inactive”.

Q: Which outcome does the source give for `COC(=O)c1cc(Cl)ccc1[N+](=O)[O-]` here?
A: Its outcome is “inactive”.

Q: For `O=Cc1ccc(CO)o1`, which outcome is on record?
A: Its outcome is “inactive”.

Q: With `CC(=O)CC(N)=O` as the compound, how does the outcome read?
A: Its outcome is “inactive”.

Q: For `ON(Cc1ccccc1)Cc1ccccc1`, which outcome is on record?
A: Its outcome is “inactive”.

Q: Which outcome does the source give for `CCCCCCCC[N+](C)(CCCCCCCC)CCCCCCCC` here?
A: Its outcome is “inactive”.

Q: For `O=Nc1ccc(O)cc1`, which outcome is on record?
A: The outcome was “inactive”.

Q: Which outcome does the source give for `OCCCS` here?
A: Its outcome is “inactive”.

Q: For `COCc1c(C(C)C)nc(C(C)C)c(/C=C/[C@@H](O)C[C@@H](O)CC(=O)O)c1-c1ccc(F)cc1`, which outcome is on record?
A: Its outcome is “inactive”.

Q: Which outcome does the source give for `O=C1OC(=O)c2cc(Oc3ccc4c(c3)C(=O)OC4=O)ccc21` here?
A: Its outcome is “inactive”.

Q: For `CC/C=C\CCOC(=O)CCCCC`, which outcome is on record?
A: The outcome was “inactive”.

Q: Which outcome does the source give for `CCCCCCOc1cc(C)c(O)c(C)c1C` here?
A: Its outcome is “inactive”.

Q: For `c1cc(C(c2ccc(OCC3CO3)cc2)C(c2ccc(OCC3CO3)cc2)c2ccc(OCC3CO3)cc2)ccc1OCC1CO1` (stereo not given), which outcome is on record?
A: Its outcome is “inactive”.

Q: For `C=CCOc1c(Br)cc(Br)cc1Br`, which outcome is on record?
A: Its outcome is “inactive”.

Q: Which outcome does the source give for `Nc1ccc(Cl)cc1Cl` here?
A: Its outcome is “inactive”.

Q: Which outcome does the source give for `C=C(C)C(=O)OCC(C)C` here?
A: Its outcome is “inactive”.

Q: For `Clc1nc2ccccc2s1`, which outcome is on record?
A: The outcome was “inactive”.

Q: With `CCOC(=O)CC(C(C)=O)C(C)=O` as the compound, how does the outcome read?
A: The outcome was “inactive”.

Q: With `OCCc1ccncc1` as the compound, how does the outcome read?
A: Its outcome is “inactive”.

Q: Which AC50 does the source give for `c1ccc(CCCc2ccncc2)cc1` here?
A: The AC50 was 100 µM (active).

Q: With `O=C(C(Cl)Cl)N1CCOC12CCCCC2` as the compound, how does the outcome read?
A: Its outcome is “inactive”.

Q: With `O=[N+]([O-])C1(Br)COCOC1` as the compound, how does the outcome read?
A: Its outcome is “inactive”.

Q: Which outcome does the source give for `CCCCNc1ccc(NCCCC)c2c1C(=O)c1ccccc1C2=O` here?
A: Its outcome is “inactive”.

Q: With `O=[N+]([O-])c1ccc(CO)cc1` as the compound, how does the outcome read?
A: The outcome was “inactive”.

Q: For `O=C(O)CCCCCCCCCC(=O)O`, which outcome is on record?
A: The outcome was “inactive”.

Q: For `C=CC(C)(C)C`, which outcome is on record?
A: Its outcome is “inactive”.

Q: With `Cc1oncc1C(=O)Nc1ccc(C(F)(F)F)cc1` as the compound, how does the outcome read?
A: The outcome was “inactive”.

Q: For `Cc1ccc(OC(=O)CC(C)C)cc1`, which outcome is on record?
A: The outcome was “inactive”.

Q: With `COc1cc(C)ccc1C(C)C` as the compound, how does the outcome read?
A: The outcome was “inactive”.

— PubChem BioAssay (EPA / NIEHS)
